{"source": "paper PMC11006913", "assay_in_all_cases": "PBM; 200 nM protein, PBS", "settings_in_all_cases": "dsDNA, one strand shown", "key": {"[1]": {"molecular_target": "VAX1 (Homo sapiens, UniProt Q5SQQ9 86-172)", "sequence (Q5SQQ9 86-172)": "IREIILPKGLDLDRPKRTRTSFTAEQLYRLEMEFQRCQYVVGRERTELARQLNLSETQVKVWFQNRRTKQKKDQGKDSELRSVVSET"}, "[2]": {"molecular_target": "VAX1 (Homo sapiens, UniProt Q5SQQ9 86-172, T142I)", "sequence (Q5SQQ9 86-172 T142I)": "as the sequence (Q5SQQ9 86-172) above, with T57I counted along it"}, "[3]": {"molecular_target": "VAX1 (Homo sapiens, UniProt Q5SQQ9 86-172, K157R)", "sequence (Q5SQQ9 86-172 K157R)": "as the sequence (Q5SQQ9 86-172) above, with K72R counted along it"}, "[4]": {"molecular_target": "HOXD13 (Homo sapiens, UniProt P35453 263-343, T313A)", "sequence (P35453 263-343 T313A)": "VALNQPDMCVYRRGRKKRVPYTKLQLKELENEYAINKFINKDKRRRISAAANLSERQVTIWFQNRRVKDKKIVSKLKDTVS"}, "[5]": {"molecular_target": "MSX2 (Homo sapiens, UniProt P35548 130-214, F161Y)", "sequence (P35548 130-214 F161Y)": "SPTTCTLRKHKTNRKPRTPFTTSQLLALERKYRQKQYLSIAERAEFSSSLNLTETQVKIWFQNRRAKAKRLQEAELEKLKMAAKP"}, "[6]": {"molecular_target": "HESX1 (Homo sapiens, UniProt Q9UBX0 95-180, F115L)", "sequence (Q9UBX0 95-180 F115L)": "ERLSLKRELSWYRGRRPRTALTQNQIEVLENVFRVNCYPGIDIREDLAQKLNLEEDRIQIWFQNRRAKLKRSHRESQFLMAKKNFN"}, "[7]": {"molecular_target": "T1, PAX4 (Homo sapiens, UniProt O43316 9-242, R227W)", "T1 sequence": "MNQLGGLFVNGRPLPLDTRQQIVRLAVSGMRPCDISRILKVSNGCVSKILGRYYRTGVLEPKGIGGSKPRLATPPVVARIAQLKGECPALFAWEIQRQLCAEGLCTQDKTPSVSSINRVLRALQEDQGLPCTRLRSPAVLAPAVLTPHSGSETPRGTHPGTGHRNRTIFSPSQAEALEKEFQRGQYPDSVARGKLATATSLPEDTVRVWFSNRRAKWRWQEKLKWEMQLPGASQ"}}}
{"sequence": "ATTATTCC", "values": [{"measurement": "binding signal", "setting": "[1]", "result": "10.3 upbm affinity estimate (log intensity, higher = more binding, comparable within an allelic series)"}, {"measurement": "binding signal", "setting": "[2]", "result": "10.1 upbm affinity estimate (log intensity, higher = more binding, comparable within an allelic series)"}, {"measurement": "binding signal", "setting": "[3]", "result": "10.1 upbm affinity estimate (log intensity, higher = more binding, comparable within an allelic series)"}]}
{"sequence": "GTCGAGCA", "values": [{"measurement": "binding signal", "setting": "[1]", "result": "7.29 upbm affinity estimate (log intensity, higher = more binding, comparable within an allelic series)"}, {"measurement": "binding signal", "setting": "[2]", "result": "7.31 upbm affinity estimate (log intensity, higher = more binding, comparable within an allelic series)"}, {"measurement": "binding signal", "setting": "[3]", "result": "7.41 upbm affinity estimate (log intensity, higher = more binding, comparable within an allelic series)"}]}
{"sequence": "AGGGCCCT", "values": [{"measurement": "binding signal", "setting": "[1]", "result": "7.2 upbm affinity estimate (log intensity, higher = more binding, comparable within an allelic series)"}, {"measurement": "binding signal", "setting": "[2]", "result": "7.19 upbm affinity estimate (log intensity, higher = more binding, comparable within an allelic series)"}, {"measurement": "binding signal", "setting": "[3]", "result": "7.36 upbm affinity estimate (log intensity, higher = more binding, comparable within an allelic series)"}]}
{"sequence": "GGCTAAAC", "values": [{"measurement": "binding signal", "setting": "[1]", "result": "9.05 upbm affinity estimate (log intensity, higher = more binding, comparable within an allelic series)"}, {"measurement": "binding signal", "setting": "[3]", "result": "8.95 upbm affinity estimate (log intensity, higher = more binding, comparable within an allelic series)"}]}
{"sequence": "CGGAGACC", "values": [{"measurement": "binding signal", "setting": "[1]", "result": "6.9 upbm affinity estimate (log intensity, higher = more binding, comparable within an allelic series)"}, {"measurement": "binding signal", "setting": "[2]", "result": "7.22 upbm affinity estimate (log intensity, higher = more binding, comparable within an allelic series)"}, {"measurement": "binding signal", "setting": "[3]", "result": "7.28 upbm affinity estimate (log intensity, higher = more binding, comparable within an allelic series)"}]}
{"sequence": "AAATTAGC", "values": [{"measurement": "binding signal", "setting": "[1]", "result": "11.9 upbm affinity estimate (log intensity, higher = more binding, comparable within an allelic series)"}, {"measurement": "binding signal", "setting": "[2]", "result": "11.5 upbm affinity estimate (log intensity, higher = more binding, comparable within an allelic series)"}, {"measurement": "binding signal", "setting": "[3]", "result": "11.6 upbm affinity estimate (log intensity, higher = more binding, comparable within an allelic series)"}]}
{"sequence": "CAGCCGTA", "values": [{"measurement": "binding signal", "setting": "[1]", "result": "7.32 upbm affinity estimate (log intensity, higher = more binding, comparable within an allelic series)"}, {"measurement": "binding signal", "setting": "[2]", "result": "7.28 upbm affinity estimate (log intensity, higher = more binding, comparable within an allelic series)"}, {"measurement": "binding signal", "setting": "[3]", "result": "7.24 upbm affinity estimate (log intensity, higher = more binding, comparable within an allelic series)"}]}
{"sequence": "TAATACCA", "values": [{"measurement": "binding signal", "setting": "[1]", "result": "10.2 upbm affinity estimate (log intensity, higher = more binding, comparable within an allelic series)"}, {"measurement": "binding signal", "setting": "[2]", "result": "9.86 upbm affinity estimate (log intensity, higher = more binding, comparable within an allelic series)"}, {"measurement": "binding signal", "setting": "[3]", "result": "9.87 upbm affinity estimate (log intensity, higher = more binding, comparable within an allelic series)"}]}
{"sequence": "GCCAAGGC", "values": [{"measurement": "binding signal", "setting": "[1]", "result": "7.09 upbm affinity estimate (log intensity, higher = more binding, comparable within an allelic series)"}, {"measurement": "binding signal", "setting": "[2]", "result": "7.33 upbm affinity estimate (log intensity, higher = more binding, comparable within an allelic series)"}, {"measurement": "binding signal", "setting": "[3]", "result": "6.97 upbm affinity estimate (log intensity, higher = more binding, comparable within an allelic series)"}]}
{"sequence": "CCTTCGCC", "values": [{"measurement": "binding signal", "setting": "[1]", "result": "7.18 upbm affinity estimate (log intensity, higher = more binding, comparable within an allelic series)"}, {"measurement": "binding signal", "setting": "[2]", "result": "7.38 upbm affinity estimate (log intensity, higher = more binding, comparable within an allelic series)"}, {"measurement": "binding signal", "setting": "[3]", "result": "7.16 upbm affinity estimate (log intensity, higher = more binding, comparable within an allelic series)"}]}
{"sequence": "GCGGGAGC", "values": [{"measurement": "binding signal", "setting": "[1]", "result": "7.11 upbm affinity estimate (log intensity, higher = more binding, comparable within an allelic series)"}, {"measurement": "binding signal", "setting": "[2]", "result": "7.36 upbm affinity estimate (log intensity, higher = more binding, comparable within an allelic series)"}, {"measurement": "binding signal", "setting": "[3]", "result": "7.04 upbm affinity estimate (log intensity, higher = more binding, comparable within an allelic series)"}]}
{"sequence": "TATAAAGA", "values": [{"measurement": "binding signal", "setting": "[1]", "result": "9.93 upbm affinity estimate (log intensity, higher = more binding, comparable within an allelic series)"}, {"measurement": "binding signal", "setting": "[2]", "result": "9.32 upbm affinity estimate (log intensity, higher = more binding, comparable within an allelic series)"}, {"measurement": "binding signal", "setting": "[3]", "result": "9.28 upbm affinity estimate (log intensity, higher = more binding, comparable within an allelic series)"}]}
{"sequence": "AGCCGGTG", "values": [{"measurement": "binding signal", "setting": "[1]", "result": "7.24 upbm affinity estimate (log intensity, higher = more binding, comparable within an allelic series)"}, {"measurement": "binding signal", "setting": "[2]", "result": "7.45 upbm affinity estimate (log intensity, higher = more binding, comparable within an allelic series)"}, {"measurement": "binding signal", "setting": "[3]", "result": "7.26 upbm affinity estimate (log intensity, higher = more binding, comparable within an allelic series)"}]}
{"sequence": "AGGGTCAG", "values": [{"measurement": "binding signal", "setting": "[1]", "result": "7.22 upbm affinity estimate (log intensity, higher = more binding, comparable within an allelic series)"}, {"measurement": "binding signal", "setting": "[2]", "result": "7.35 upbm affinity estimate (log intensity, higher = more binding, comparable within an allelic series)"}, {"measurement": "binding signal", "setting": "[3]", "result": "7.25 upbm affinity estimate (log intensity, higher = more binding, comparable within an allelic series)"}]}
{"sequence": "GGTATACC", "values": [{"measurement": "binding signal", "setting": "[1]", "result": "7.63 upbm affinity estimate (log intensity, higher = more binding, comparable within an allelic series)"}, {"measurement": "binding signal", "setting": "[2]", "result": "7.37 upbm affinity estimate (log intensity, higher = more binding, comparable within an allelic series)"}, {"measurement": "binding signal", "setting": "[3]", "result": "7.24 upbm affinity estimate (log intensity, higher = more binding, comparable within an allelic series)"}]}
{"sequence": "TTATGGAA", "values": [{"measurement": "binding signal", "setting": "[1]", "result": "9.61 upbm affinity estimate (log intensity, higher = more binding, comparable within an allelic series)"}, {"measurement": "binding signal", "setting": "[2]", "result": "9.32 upbm affinity estimate (log intensity, higher = more binding, comparable within an allelic series)"}, {"measurement": "binding signal", "setting": "[3]", "result": "9.34 upbm affinity estimate (log intensity, higher = more binding, comparable within an allelic series)"}]}
{"sequence": "CCGGCTTC", "values": [{"measurement": "binding signal", "setting": "[1]", "result": "6.96 upbm affinity estimate (log intensity, higher = more binding, comparable within an allelic series)"}, {"measurement": "binding signal", "setting": "[2]", "result": "7.09 upbm affinity estimate (log intensity, higher = more binding, comparable within an allelic series)"}, {"measurement": "binding signal", "setting": "[3]", "result": "6.93 upbm affinity estimate (log intensity, higher = more binding, comparable within an allelic series)"}]}
{"sequence": "CGCGCTAG", "values": [{"measurement": "binding signal", "setting": "[1]", "result": "7.18 upbm affinity estimate (log intensity, higher = more binding, comparable within an allelic series)"}, {"measurement": "binding signal", "setting": "[2]", "result": "7.3 upbm affinity estimate (log intensity, higher = more binding, comparable within an allelic series)"}, {"measurement": "binding signal", "setting": "[3]", "result": "7.16 upbm affinity estimate (log intensity, higher = more binding, comparable within an allelic series)"}]}
{"sequence": "CTTCATCA", "values": [{"measurement": "binding signal", "setting": "[1]", "result": "9.74 upbm affinity estimate (log intensity, higher = more binding, comparable within an allelic series)"}, {"measurement": "binding signal", "setting": "[2]", "result": "9.33 upbm affinity estimate (log intensity, higher = more binding, comparable within an allelic series)"}, {"measurement": "binding signal", "setting": "[3]", "result": "9.51 upbm affinity estimate (log intensity, higher = more binding, comparable within an allelic series)"}]}
{"sequence": "CGACCCAG", "values": [{"measurement": "binding signal", "setting": "[1]", "result": "7.38 upbm affinity estimate (log intensity, higher = more binding, comparable within an allelic series)"}, {"measurement": "binding signal", "setting": "[2]", "result": "7.45 upbm affinity estimate (log intensity, higher = more binding, comparable within an allelic series)"}, {"measurement": "binding signal", "setting": "[3]", "result": "7.3 upbm affinity estimate (log intensity, higher = more binding, comparable within an allelic series)"}]}
{"sequence": "ACGCATAA", "values": [{"measurement": "binding signal", "setting": "[1]", "result": "9.35 upbm affinity estimate (log intensity, higher = more binding, comparable within an allelic series)"}, {"measurement": "binding signal", "setting": "[2]", "result": "8.83 upbm affinity estimate (log intensity, higher = more binding, comparable within an allelic series)"}, {"measurement": "binding signal", "setting": "[3]", "result": "8.87 upbm affinity estimate (log intensity, higher = more binding, comparable within an allelic series)"}]}
{"sequence": "CAACGCGG", "values": [{"measurement": "binding signal", "setting": "[1]", "result": "7.3 upbm affinity estimate (log intensity, higher = more binding, comparable within an allelic series)"}, {"measurement": "binding signal", "setting": "[2]", "result": "7.21 upbm affinity estimate (log intensity, higher = more binding, comparable within an allelic series)"}, {"measurement": "binding signal", "setting": "[3]", "result": "7.43 upbm affinity estimate (log intensity, higher = more binding, comparable within an allelic series)"}]}
{"sequence": "CCGGCAGC", "values": [{"measurement": "binding signal", "setting": "[1]", "result": "7.15 upbm affinity estimate (log intensity, higher = more binding, comparable within an allelic series)"}, {"measurement": "binding signal", "setting": "[2]", "result": "7.15 upbm affinity estimate (log intensity, higher = more binding, comparable within an allelic series)"}, {"measurement": "binding signal", "setting": "[3]", "result": "7.17 upbm affinity estimate (log intensity, higher = more binding, comparable within an allelic series)"}]}
{"sequence": "CTGTAAAA", "values": [{"measurement": "binding signal", "setting": "[4]", "result": "11.6 upbm affinity estimate (log intensity, higher = more binding, comparable within an allelic series)"}]}
{"sequence": "ACTATTAA", "values": [{"measurement": "binding signal", "setting": "[4]", "result": "11.6 upbm affinity estimate (log intensity, higher = more binding, comparable within an allelic series)"}]}
{"sequence": "AATTACAA", "values": [{"measurement": "binding signal", "setting": "[5]", "result": "12.9 upbm affinity estimate (log intensity, higher = more binding, comparable within an allelic series)"}]}
{"sequence": "AAATTATT", "values": [{"measurement": "binding signal", "setting": "[6]", "result": "7.73 upbm affinity estimate (log intensity, higher = more binding, comparable within an allelic series)"}]}
{"sequence": "CTTATTAA", "values": [{"measurement": "binding signal", "setting": "[6]", "result": "7.74 upbm affinity estimate (log intensity, higher = more binding, comparable within an allelic series)"}]}
{"sequence": "CATATTAG", "values": [{"measurement": "binding signal", "setting": "[7]", "result": "10.9 upbm affinity estimate (log intensity, higher = more binding, comparable within an allelic series)"}]}
{"sequence": "ATTATTAG", "values": [{"measurement": "binding signal", "setting": "[7]", "result": "10.9 upbm affinity estimate (log intensity, higher = more binding, comparable within an allelic series)"}]}
